From PubChem BioAssay (Tox21)
Inconclusive results are not listed. Calls of active or inactive are those of the source. Unless noted, calls come from the whole dose curve; as a rule, active = well fitted curve in the direction sought with a large enough effect in the repeat runs; inconclusive = weak or mixed curves; inactive = no such curve, though single readings can be large; an effect the other way counts as inactive or inconclusive.

What was measured:
[1] = target: Nuclear receptor subfamily 1 group I member 3 (Homo sapiens) (UniProt Q14994); assay: qHTS assay to identify small molecule antagonists of the constitutive androstane receptor (CAR) signaling pathway (AID 1224838);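 note: HepG2 cells stably expressing hCAR with CYP2B6 luciferase reporter stimulated by CITCO; nearly all actives have a fitted effect of over 40% in size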; note: potency is the fitted concentration of half-maximal effect
Nuclear receptor subfamily 1 group I member 3 (Homo sapiens), sequence (Q14994 whole entry, looked up): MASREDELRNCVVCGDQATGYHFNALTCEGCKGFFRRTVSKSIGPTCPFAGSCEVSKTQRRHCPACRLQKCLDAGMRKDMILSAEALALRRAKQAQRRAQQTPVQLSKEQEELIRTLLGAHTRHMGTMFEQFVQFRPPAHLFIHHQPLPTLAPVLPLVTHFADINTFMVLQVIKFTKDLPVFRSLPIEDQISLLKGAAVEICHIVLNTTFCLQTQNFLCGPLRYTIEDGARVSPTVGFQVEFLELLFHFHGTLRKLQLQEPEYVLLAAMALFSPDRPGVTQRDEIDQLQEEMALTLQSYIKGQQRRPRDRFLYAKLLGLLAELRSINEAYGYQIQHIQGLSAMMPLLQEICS
In short: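 Antagonism measured as luciferase signal (ONE-Glo, 30 min, room temperature) in CAR-stimulated cells: HepG2-CYP2B6-hCAR double-stable line exposed 24 hr at 37 C to compound in a 15-point series plus 50 nM CITCO.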

[2] = target: Nuclear receptor subfamily 1 group I member 3 (Homo sapiens) (UniProt Q14994); assay: qHTS assay to identify small molecule agonists of the constitutive androstane receptor (CAR) signaling pathway (AID 1224839); note: nearly all actives have a fitted effect of over 15% in size; note: potency is the fitted concentration of half-maximal effect;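 for activation: HepG2 cells stably carrying human CAR and a CYP2B6 luciferase reporter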
In short: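 Luminescence read-out (ONE-Glo, 30 min, room temperature) from double-stable HepG2-CYP2B6-hCAR cells exposed 24 h to 15-point compound series in presence of 0.75 uM PK11195 final.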

[3] = qHTS assay to identify small molecule antagonists of the estrogen related receptor signaling pathway with the pleiotropic PPARgamma coactivator (PGC) from Tox21 10K library - cell viability counter screen (AID 1224840; active = well fitted cell-killing curve with a large enough effect in the repeat runs, not every such curve was filed as active; note: nearly all actives have a fitted effect of over 40% in size; note: potency is the fitted concentration of half-maximal effect)
In short: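 Counter-screen for cytotoxicity: after 17.5 h compound exposure at 37 C, CellTiter-Fluor reagent added to PGC/ERR cells for 30 min and fluorescence read. Cells were seeded at 2,000 per well 6 h before dosing.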

[4] = qHTS assay to identify small molecule antagonists of the estrogen related receptor signaling pathway with the pleiotropic PPARgamma coactivator (PGC) from Tox21 10K library (AID 1224841; call rule not given here; note: actives are mostly falling curves and most rising ones were filed inactive; nearly all actives have a fitted effect of over 50% in size; note: potency is the fitted concentration of half-maximal effect)
In short: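 Luminescence (One-Glo, 30 min at room temperature) after 18 h compound treatment at 37 C of PGC/ERR reporter cells plated at 2,000 cells/well and settled 6 h beforehand.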

[5] = qHTS assay to identify small molecule agonists of the estrogen related receptor signaling pathway with the pleiotropic PPARgamma coactivator (PGC) from Tox21 10K library (AID 1224842); note: nearly all actives have a fitted effect of over 15% in size; note: potency is the fitted concentration of half-maximal effect
In short: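 PGC/ERR reporter cells (NTP line) were seeded 2,000 per well, rested 6 h at 37 C/5% CO2, then pin-dosed with compounds in DMSO for 18 h at 37 C; luciferase read by One-Glo luminescence after 30 min at room temperature.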

[6] = qHTS assay to identify small molecule agonists of the hypoxia (HIF-1) signaling pathway - cell viability counter screen (AID 1224844; calls by dose curve; note: nearly all actives have a fitted effect of over 50% in size)
In short: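 Cytotoxicity measured by CellTiter-Glo ATP luminescence in the wells also read for beta-lactamase signal. Cells were HRE-bla ME-180 (2,000/well, 0.5% dialyzed FBS), exposed to compounds for 17 h at 37C.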

[7] = qHTS assay to identify small molecule agonists of the hypoxia (HIF-1) signaling pathway (AID 1224846; active = well fitted activation curve with a large enough effect in the signal ratio in the repeat runs, not every such curve was filed as active; the % refers to the signal ratio)
In short: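 Compounds added to ME-180 cells carrying hypoxia-response-element beta-lactamase reporter (0.5% dialyzed FBS, 5 h preplating), 17 h at 37C; agonist activity detected by CCF4-AM B/G FRET read-out.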

[8] = qHTS assay to identify small molecule agonists of H2AX - cell viability counter screen (AID 1224847; calls by dose curve; note: nearly all actives have a fitted effect of over 30% in size; note: potency is the fitted concentration of half-maximal effect)
In short: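 CHO-K1 wt, 1000 cells/well, o/n 37C; cpds 15 conc, 3 h 37C, 0.76% DMSO; CellTiter-Glo, 30 min RT, luminescence.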

[9] = qHTS assay to identify small molecule antagonists of the estrogen related receptor (ERR) signaling pathway from Tox21 library (AID 1224848); note: nearly all actives have a fitted effect of over 50% in size; note: potency is the fitted concentration of half-maximal effect
In short: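 Tox21 10K compounds in DMSO tested for ERR pathway antagonism in NTP's ERR cell line; 18 h, 37 C exposure; ONE-Glo luminescence.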

[10] = qHTS assay to identify small molecule agonists of the estrogen related receptor (ERR) signaling pathway from Tox21 library (AID 1224849; calls by dose curve; note: nearly all actives have a fitted effect of over 15% in size); conditions: ERR reporter cell line, ONE-Glo luciferase, 18 h; at 92.4 µM (top of the series) unless noted
In short: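 Luminescent agonist read-out (One-Glo, 30-minute room-temperature incubation) following 18-hour compound treatment at 37 C of the ERR cell line, which had been plated 6 hours before dosing.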

[11] = qHTS RealTime-Glo MT Cell Viability Assay in HepG2 cells - 24 hour (AID 1224867); note: nearly all actives have a fitted effect of over 50% in size
In short: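 HepG2 cells (600/well) were dispensed with RealTime-Glo reagents, incubated 5 h at 37 °C, then treated with compounds in DMSO for up to 40 h. Nonlytic NanoLuc luminescence reflecting viable cells was read at each stated time point.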

[12] = qHTS RealTime-Glo MT Cell Viability Assay in HEK293 cells - 32 hour (AID 1224868); note: nearly all actives have a fitted effect of over 50% in size; note: potency is the fitted concentration of half-maximal effect
In short: (§1)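 HEK293 cells seeded with NanoLuc/prosubstrate reagent, rested 5 h at 37 C, then dosed and kept at 37 C up to 40 h. Nonlytic real-time luminescence from viable cells read at 0, 8, 16, 24, 32 and 40 h.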

[13] = A CellTox Green Cytotoxicity Assay to monitor cytotoxicity in HEK293 cells - 0 hour (AID 1224869); note: nearly all actives have a fitted effect of over 50% in size
In short: (§2)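 Fluorescence from a DNA-binding dye excluded by viable cells was measured repeatedly in the same HEK293 wells (600 cells/well) during continuous compound exposure at 37 C. Each assay gives one read point: 0, 8, 16, 24, 32 or 40 h.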

[14] = qHTS RealTime-Glo MT Cell Viability Assay in HepG2 cells - 40 hour (AID 1224870); note: nearly all actives have a fitted effect of over 50% in size
In short: (§3)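 HepG2 cells mixed with RealTime-Glo MT reagents (NanoLuc plus cell-permeant prosubstrate) were seeded at 600 cells/well, incubated 5 h at 37 C/5% CO2, then pinned with compounds in DMSO; nonlytic luminescence tracked viability during 40 h treatment.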

[15] = A CellTox Green Cytotoxicity Assay to monitor cytotoxicity in HEK293 cells - 40 hour (AID 1224871); note: nearly all actives have a fitted effect of over 45% in size; note: potency is the fitted concentration of half-maximal effect
In short: as §2

[16] = qHTS RealTime-Glo MT Cell Viability Assay in HEK293 cells - 16 hour (AID 1224872); note: nearly all actives have a fitted effect of over 50% in size; note: potency is the fitted concentration of half-maximal effect
In short: as §1

[17] = target: Thyrotropin receptor (Homo sapiens) (UniProt P16473); assay: qHTS assay to identify small molecule agonists of the thyroid stimulating hormone receptor (TSHR) signaling pathway (AID 1224843; calls by dose curve; note: nearly all actives have a fitted effect of over 45% in size; note: potency is the fitted concentration of half-maximal effect)
Thyrotropin receptor (Homo sapiens), sequence (P16473 whole entry, looked up): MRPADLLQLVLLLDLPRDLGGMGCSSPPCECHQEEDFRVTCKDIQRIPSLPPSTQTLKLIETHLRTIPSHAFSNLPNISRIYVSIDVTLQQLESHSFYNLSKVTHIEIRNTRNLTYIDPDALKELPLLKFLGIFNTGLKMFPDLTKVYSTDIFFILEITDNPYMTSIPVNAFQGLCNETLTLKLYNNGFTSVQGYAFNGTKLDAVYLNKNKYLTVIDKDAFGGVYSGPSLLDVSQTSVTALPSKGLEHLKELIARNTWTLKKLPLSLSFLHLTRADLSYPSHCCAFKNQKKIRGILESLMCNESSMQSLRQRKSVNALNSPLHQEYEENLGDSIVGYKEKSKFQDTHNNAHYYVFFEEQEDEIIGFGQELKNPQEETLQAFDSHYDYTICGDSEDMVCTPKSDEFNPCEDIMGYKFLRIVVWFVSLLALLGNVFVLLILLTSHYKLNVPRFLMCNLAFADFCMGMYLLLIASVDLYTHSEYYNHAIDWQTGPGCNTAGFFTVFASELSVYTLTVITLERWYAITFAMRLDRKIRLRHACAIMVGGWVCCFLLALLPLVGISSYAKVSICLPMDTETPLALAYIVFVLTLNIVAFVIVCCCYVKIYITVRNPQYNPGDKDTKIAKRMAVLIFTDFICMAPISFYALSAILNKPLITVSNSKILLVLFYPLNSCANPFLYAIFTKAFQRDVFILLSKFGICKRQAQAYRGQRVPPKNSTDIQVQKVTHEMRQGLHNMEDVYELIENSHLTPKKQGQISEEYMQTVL
In short: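 Using 15 concentrations per compound in triplicate, cAMP production was monitored in TSHR-HEK293 cells after 30 min compound incubation at RT; HTRF reagents followed, with fluorescence intensity recorded after 1 h.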

[18] = qHTS RealTime-Glo MT Cell Viability Assay in HEK293 cells - 40 hour (AID 1224874); conditions: RealTime-Glo luminescence; max response: hits give low values; note: nearly all actives have a fitted effect of over 50% in size; note: potency is the fitted concentration of half-maximal effect
In short: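 Luminescence, which tracks viable cell number through reduction of the prosubstrate to a NanoLuc substrate, was read over continuous 37 C culture. Cells (600/well) were premixed with reagent and rested 5 h before 23 nL of compound in DMSO was pinned.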

[19] = qHTS RealTime-Glo MT Cell Viability Assay in HepG2 cells - 8 hour (AID 1224873); note: nearly all actives have a fitted effect of over 55% in size
In short: as §3

[20] = qHTS assay to identify small molecule agonists of H2AX (AID 1224845; active = well fitted activation curve with a large enough effect in the signal ratio in the repeat runs, not every such curve was filed as active; the % refers to the signal ratio; note: potency is the fitted concentration of half-maximal effect)
In short: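 Wild-type CHO-K1 cells plated overnight, then exposed 3 hr at 37C to compounds at 15 concentrations (0.76% DMSO). Lysed, then HTRF anti-pH2AX(S139)-cryptate/anti-H2AX-d2 detection after 24 hr at room temperature; emissions 665 and 620 nm.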
% is set by controls: 0 for no effect and ±100 for the full control effect.

Clc1cccc(Cl)n1
inactive: Potency [1] | Potency [2] | Potency [3] | Potency [4] | Potency [5] | Potency [6] | Potency [7] | Potency [8] | Potency [9] | activity change, positive = activation [10] 0.024% | Potency [11] | Potency [12] | Potency [13] | Potency [14] | Potency [15] | Potency [16]

O=[N+]([O-])c1ccc(O)c2ncccc12
active: Potency [2] 11.9 µM | Potency [3] 10.6 µM | Potency [4] 5.31 µM | Potency [9] 5.31 µM | Potency [15] 9.52 µM | Potency [18] 9.52 µM
inactive: Potency [1] | Potency [5] | Potency [17] | Potency [6] | Potency [8] | activity change, positive = activation [10] -55.9% [at 42.5 µM] | Potency [11] | Potency [13] | Potency [14] | Potency [16]

Clc1ccc2c(Cl)ccnc2c1
inactive: Potency [1] | Potency [2] | Potency [3] | Potency [4] | Potency [5] | Potency [17] | Potency [6] | Potency [7] | Potency [8] | Potency [9] | activity change, positive = activation [10] 1.29% | Potency [11] | Potency [12] | Potency [13] | Potency [14] | Potency [16] | Potency [19] | max response [18] -6.98%

C=C1C(CCl)(CCl)C2(Cl)C(Cl)C(Cl)C1(Cl)C2(Cl)Cl (centres undefined)
active: Potency [2] 8.53 µM | Potency [3] 53.8 µM | Potency [4] 60.4 µM | Potency [17] 17 µM | Potency [20] 99.6 µM | Potency [8] 99.6 µM | Potency [9] 60.4 µM | Potency [15] 48.4 µM | Potency [16] 48.4 µM
inactive: Potency [1] | Potency [5] | activity change, positive = activation [10] -73.9% | Potency [13] | Potency [14]

CCCOC(=O)c1ccc(O)cc1
active: Potency [2] 54.5 µM | Potency [5] 10.9 µM | activity change, positive = activation [10] 17.7% | Potency [16] 49 µM
inactive: Potency [1] | Potency [3] | Potency [4] | Potency [17] | Potency [6] | Potency [20] | Potency [8] | Potency [9] | Potency [11] | Potency [13] | Potency [14] | Potency [15]

[Cl][Sc]([Cl])[Cl]
inactive: Potency [1] | Potency [2] | Potency [3] | Potency [5] | Potency [17] | Potency [6] | Potency [20] | Potency [7] | Potency [8] | Potency [9] | activity change, positive = activation [10] 0.963% | Potency [11] | Potency [12] | Potency [13] | Potency [14] | Potency [15] | Potency [16] | Potency [19] | max response [18] -3.01%

C=Cc1ccncc1
inactive: Potency [1] | Potency [2] | Potency [3] | Potency [4] | Potency [5] | Potency [17] | Potency [20] | Potency [7] | Potency [8] | Potency [9] | activity change, positive = activation [10] 4.99% | Potency [11] | Potency [12] | Potency [13] | Potency [14] | Potency [15] | Potency [16] | Potency [19] | max response [18] -1.15%

S=C1NC=NC2N=CNC12 (centres undefined)
active: Potency [1] 6.11 µM | Potency [4] 0.486 µM | Potency [8] 3.19 µM | Potency [9] 19.3 µM | Potency [12] 21.9 µM
inactive: Potency [2] | Potency [3] | Potency [5] | Potency [17] | Potency [7] | activity change, positive = activation [10] -55.5% | Potency [11] | Potency [13] | Potency [14] | Potency [15] | Potency [19]

CC(C)(C)C1=CC(=O)C(C(C)(C)C)=CC1=O
inactive: Potency [1] | Potency [3] | Potency [4] | Potency [5] | Potency [7] | Potency [8] | Potency [9] | activity change, positive = activation [10] -2.14% [at 42.5 µM] | Potency [11] | Potency [13] | Potency [19]
active: Potency [2] 21.1 µM | Potency [17] 9.44 µM

Nc1ccc(Oc2cccc(Oc3ccc(N)cc3)c2)cc1
active: Potency [1] 1.37 µM | Potency [4] 8.63 µM | Potency [20] 113 µM | Potency [9] 4.33 µM
inactive: Potency [2] | Potency [3] | Potency [5] | Potency [17] | Potency [6] | Potency [7] | activity change, positive = activation [10] -57.1% | Potency [11] | Potency [13] | Potency [14] | Potency [15] | Potency [16]

COc1cc(OC)nc(NC(=O)NS(=O)(=O)Nc2ccccc2C(=O)N(C)C)n1
inactive: Potency [1] | Potency [2] | Potency [3] | Potency [4] | Potency [5] | Potency [17] | Potency [7] | Potency [8] | Potency [9] | activity change, positive = activation [10] -7.75% | Potency [11] | Potency [12] | Potency [13] | Potency [14] | Potency [15] | Potency [16] | Potency [19] | max response [18] 6.33%

Nc1c(Br)cc([N+](=O)[O-])cc1Br
active: Potency [4] 54.5 µM
inactive: Potency [1] | Potency [2] | Potency [3] | Potency [5] | Potency [7] | Potency [8] | activity change, positive = activation [10] -20.8% | Potency [11] | Potency [12] | Potency [13] | Potency [14] | Potency [15] | Potency [16] | Potency [19] | max response [18] -23.8%

NC(=O)c1ccccc1Cl
inactive: Potency [1] | Potency [2] | Potency [3] | Potency [5] | Potency [6] | Potency [7] | Potency [8] | Potency [9] | activity change, positive = activation [10] 3.13% | Potency [11] | Potency [12] | Potency [13] | Potency [14] | Potency [15] | Potency [16] | Potency [19] | max response [18] -1.02%
